Data taken from ChEMBL document CHEMBL1157539, “Thousands of chemical starting points for antimalarial lead identification” (Nature, 2010).

Key:
Format in all cases: functional
Plasmodium falciparum [1] = assay: GSK_TCMDC: Inhibition of Plasmodium falciparum 3D7 in whole red blood cells, using parasite LDH activity as an index of growth. Test compounds present at 2uM
Plasmodium falciparum [2] = assay: GSK_TCMDC: Inhibition of Plasmodium falciparum Dd2 in whole red blood cells, using parasite LDH activity as an index of growth. Test compounds present at 2uM
HepG2 = assay: GSK_TCMDC: Percent inhibition of human HepG2 cell line. Test compounds present at 10uM.

| SMILES | Inhibition (Plasmodium falciparum [1]) [%] | Inhibition (Plasmodium falciparum [2]) [%] | Inhibition (HepG2) [%] |
| --- | --- | --- | --- |
| CC(C)(C)COc1ccc2c(N)n[nH]c2c1.Cl | 90 | 8 | 31 |
| O=C(Cc1cn(-c2ccccc2)nc1-c1ccc(Cl)cc1)Nc1nccs1 | 88 | 8 | 9 |
| O=C(Nc1cccc(-c2ccc(CN3CCNCC3)cc2)c1)c1cccc(Cl)c1.O=C(O)C(F)(F)F | 92 | 4 | 30 |
| CN1CCCN(Cc2cccc(-c3cccc(NC(=O)c4cccc(C#N)c4)c3)c2)CC1.O=C(O)C(F)(F)F | 95 | 33 | 18 |
| OC(CNCc1ccccc1OCc1ccccc1)c1cc(Br)cs1 (stereo not drawn) | 97 | 88 | 16 |
| CC(=O)Nc1ccc(S(=O)(=O)Nc2ccc(Nc3nc(C)cc(N(C)C)n3)cc2)cc1 | 100 | 22 | 0 |
| COc1ccc2ccccc2c1CNCCCCCCNCc1c(OC)ccc2ccccc12.Cl | 100 | 35 | 99 |
| CC(C)CCNCc1ccc(OCc2ccccc2COc2ccc(CNCCC(C)C)cc2I)c(I)c1.Cl | 100 | 78 | 99 |
| Nc1ccnc(N2CCC(CCOc3cc(C(F)(F)F)nc4c(C(F)(F)F)cccc34)CC2)c1 | 98 | 17 | 35 |
| Cc1ccc(F)c(OC2CCN(c3ccc(C(=O)NC4CC4)cn3)CC2)c1 | 92 | 72 | 10 |
| COc1cccc(NC(=O)c2ccc(NCCCN3CCC(C)CC3)c([N+](=O)[O-])c2)c1 | 100 | 46 | 9 |
